± gives the standard deviation of the averaged measurements. The full ranking holds about 33,000 sequences; the median of “E-score (rank enrichment, -0.5 to 0.5)” is about -0.0028, and the highest 2% start at about 0.23. Only a selection was taken, and the highest values are over-represented in it overall.
test system: 2Sb-muMax20 (muMax20 with two 1,3-bis(methyl)benzene Cys staples, A13C/A17C and Q88C/A92C, C-terminal Lys); test: PBM 8-mer E-score (E-score (rank enrichment, -0.5 to 0.5)); higher = stronger preferential binding
Procedure: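 Protein binding microarray (universal PBM chip covering all 10-mers in fixed probe flanks) with chemically synthesized human Max(13-93) bHLH-LZ analogs (not full-length Max) bearing noncanonical residues (hArg, Tha, Aib, Nle at 65) and aromatic Cys staples. Read-out per 8-mer (and its reverse complement): E-score (rank-based enrichment, -0.5 to 0.5) and Z-score of median probe intensity.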

| Sequence | PBM 8-mer E-score |
| --- | --- |
| CTTACTAC | 0.202 ± 0.032 |
| TCGCAGCA | -0.185 ± 0.015 |
| CGTCCGAA | -0.121 ± 0.017 |
| CGTACCCA | 0.0446 ± 0.097 |
| GGGAATGA | 0.322 ± 0.017 |
| ATAACATG | 0.192 ± 0.035 |
| TATCAAGA | 0.188 ± 0.043 |
| AATAGCAT | 0.262 ± 0.023 |
| CATACTCG | 0.0129 ± 0.075 |
| AAGGGCCG | -0.18 ± 0.018 |
| AGCTCTAG | -0.0829 ± 0.017 |
| CCCCTCCG | 0.00173 ± 0.08 |
| AGTGGGCC | -0.212 ± 0.019 |
| CGGTATTC | -0.204 ± 0.072 |
| CCCACTCC | 0.241 ± 0.017 |
| ATGGGGCC | -0.148 ± 0.097 |
| CACCCCTA | 0.228 ± 0.018 |
| AATCACAG | -0.0581 ± 0.1 |
| AGATGAAT | 0.17 ± 0.0036 |
| ACTACTAG | 0.241 ± 0.027 |
| CACATAAA | 0.0814 ± 0.0052 |
| AGCAGACA | -0.0463 ± 0.0083 |
| AATGCATC | 0.174 ± 0.028 |
| CCATATGG | 0.322 ± 0.0072 |
| ACCCCTCA | 0.307 ± 0.0085 |
| AACAACAA | 0.194 ± 0.033 |

| Sequence | PBM 8-mer E-score |
| --- | --- |
| AATAATGG | 0.138 ± 0.0076 |
| CCGCCCGG | -0.235 ± 0.023 |
| GCCCGCCC | 0.108 ± 0.057 |
| CATATTAG | 0.132 ± 0.032 |
| AACGAGAT | -0.0543 ± 0.025 |
| GCACGTGC | 0.4793 ± 0.0038 |
| ATTAATAG | 0.186 ± 0.045 |
| CCCCCCAG | -0.319 ± 0.18 |
| TAACTAGA | 0.238 ± 0.031 |
| CTTGATTA | 0.159 ± 0.039 |
| AATATTTA | 0.201 ± 0.0076 |
| GCACACGA | -0.00209 ± 0.0015 |
| GGACACGA | -0.122 ± 0.0082 |
| AAAGTTTA | 0.249 ± 0.022 |
| GACATCTA | -0.1 ± 0.066 |
| AACCCCTA | 0.176 ± 0.0048 |
| CTTAGTAC | 0.0932 ± 0.025 |
| ATCTACTA | 0.243 ± 0.026 |
| CTTGTATA | 0.164 ± 0.018 |
| CATGTACG | 0.311 ± 0.024 |
| CACAATAA | 0.0489 ± 0.053 |
| GCCACAAA | 0.0853 ± 0.099 |
| CACATGAA | 0.125 ± 0.0092 |
| ACCCCACC | 0.22 ± 0.074 |
| AACAAACA | 0.257 ± 0.003 |
| ACATATGC | 0.0308 ± 0.041 |

| Sequence | PBM 8-mer E-score |
| --- | --- |
| TCACCCCA | 0.368 ± 0.011 |
| CCTACACC | 0.00456 ± 0.037 |
| AATTGGAG | 0.0796 ± 0.067 |
| GCATAACC | 0.0156 ± 0.029 |
| GATGAATC | 0.06 ± 0.071 |
| AAGCGCTC | -0.108 ± 0.037 |
| CCGATTGA | -0.00849 ± 0.0099 |
| GTACAAAC | 0.028 ± 0.04 |
| GCCCCGCC | 0.233 ± 0.12 |
| AATTAATA | 0.217 ± 0.011 |
| AAGCCTGA | -0.17 ± 0.034 |
| AATGCTAT | 0.0731 ± 0.033 |
| ACTGTTCT | 0.114 ± 0.014 |
| AACTAATA | 0.263 ± 0.029 |
| ACCCACGA | 0.0473 ± 0.015 |
| CGCCACAC | -0.107 ± 0.0099 |
| ATGCATAC | 0.253 ± 0.0083 |
| AACTTCAA | 0.00863 ± 0.015 |
| CACGTGGC | 0.317 ± 0.015 |
| AGAGCAAA | -0.124 ± 0.036 |
| CTACTTTA | -0.0218 ± 0.0086 |
| ATAGGGAA | 0.0733 ± 0.043 |
| ATCTTAAT | 0.232 ± 0.042 |
| GGTGCCGA | -0.189 ± 0.027 |
| GAGATACA | 0.0204 ± 0.028 |
| CGCTACCC | -0.0659 ± 0.038 |

| Sequence | PBM 8-mer E-score |
| --- | --- |
| ACGTTATC | 0.0764 ± 0.057 |
| GTCGCGAA | -0.208 ± 0.09 |
| GTTAAATA | 0.23 ± 0.023 |
| CATCATGA | 0.0474 ± 0.048 |
| AGTATTAA | 0.206 ± 0.061 |
| ACTTTCTG | -0.0565 ± 0.016 |
| ACCCCAAG | 0.271 ± 0.016 |
| ATTAGGTG | 0.199 ± 0.0049 |
| AAATAATA | 0.149 ± 0.025 |
| AGTTGCTA | 0.0844 ± 0.05 |
| AGTTAGAA | 0.0284 ± 0.083 |
| TCACCCGA | -0.0977 ± 0.0029 |
| CCCCACCC | 0.282 ± 0.076 |
| TCACGGGA | -0.0219 ± 0.047 |
| TAAGGCGA | 0.0332 ± 0.024 |
| ATCCCCTG | 0.114 ± 0.01 |
| ATATGGGA | 0.13 ± 0.017 |
| GTACGCAA | -0.0811 ± 0.049 |
| GGGCAGAC | -0.0224 ± 0.074 |
| ACCCGTAA | -0.0543 ± 0.035 |
| ATTAATTC | 0.105 ± 0.042 |
| ACGGGAAT | -0.08 ± 0.016 |
| TACCCCCA | -0.0172 ± 0.023 |
| GGTGGGCA | 0.262 ± 0.0056 |
| CACGAGGA | -0.017 ± 0.031 |
| GATCAATC | -0.0898 ± 0.043 |

| Sequence | PBM 8-mer E-score |
| --- | --- |
| ACATGTGC | 0.167 ± 0.0089 |
| CCCTACGA | 0.232 ± 0.0033 |
| AGGTGGAA | -0.00713 ± 0.04 |
| AAACGTGG | 0.0929 ± 0.011 |
| AGCCTCAG | -0.0843 ± 0.053 |
| AGCGAACC | -0.0262 ± 0.033 |
| AGTGTTGG | 0.043 ± 0.048 |
| CGCGTCGC | -0.0885 ± 0.02 |
| AGCAGATC | -0.143 ± 0.068 |
| CCAACGCG | -0.0237 ± 0.021 |
| ATAATCAA | 0.0744 ± 0.015 |
| TGAAACAA | 0.261 ± 0.053 |
| AAGGCAGA | -0.0447 ± 0.097 |
| ACATAATC | 0.142 ± 0.023 |
| ACGTGAAC | 0.0297 ± 0.012 |
| CCACGCGA | 0.0259 ± 0.0059 |
| GCCAACTA | 0.0147 ± 0.076 |
| ACGTGGGC | 0.169 ± 0.022 |
| CCTGAAAC | -0.0931 ± 0.062 |
| GTGCCGCA | -0.0229 ± 0.078 |
| ATTGGCTG | -0.0784 ± 0.03 |
| TAACTGGA | -0.0436 ± 0.0063 |
| CCACCTTC | 0.0963 ± 0.024 |
| CTGCATAC | 0.0495 ± 0.019 |
| CGAACATC | 0.0524 ± 0.0016 |
| GAGTTCCA | -0.117 ± 0.052 |

| Sequence | PBM 8-mer E-score |
| --- | --- |
| AACATGTG | 0.344 ± 0.044 |
| GACAGAAA | 0.111 ± 0.013 |
| AAAACATA | 0.1684 ± 0.0003 |
| AGCCACAC | 0.111 ± 0.045 |
| CATTCGTC | -0.00288 ± 0.012 |
| GGGAGACA | 0.115 ± 0.016 |
| AACATATC | 0.124 ± 0.0061 |
| AAATAGAC | 0.235 ± 0.0036 |
| CGTCCACG | -0.0278 ± 0.092 |
| GCTGTATA | 0.218 ± 0.05 |
| ACGTTATA | 0.105 ± 0.0054 |
| ACTATAAG | 0.0622 ± 0.044 |
| AGAATTGA | -0.00649 ± 0.005 |
| ACTCGTAA | 0.213 ± 0.042 |
| ACCTGCCC | -0.236 ± 0.049 |
| CCCCCATA | 0.0403 ± 0.02 |
| TACAGAAA | 0.256 ± 0.021 |
| ACACGTGG | 0.416 ± 0.0009 |
| AGAGGCCC | -0.0713 ± 0.025 |
| GTCGGGCA | -0.103 ± 0.025 |
| GTTCGCTA | -0.0331 ± 0.033 |
| ATTGGGGC | 0.284 ± 0.0076 |
| CGCTACTC | -0.172 ± 0.031 |
| ATTGATGC | 0.125 ± 0.018 |
| CTAAGTGA | -0.204 ± 0.046 |
| TATCATGA | 0.278 ± 0.02 |

| Sequence | PBM 8-mer E-score |
| --- | --- |
| AATCCCCC | -0.219 ± 0.0031 |
| CGGATAAA | 0.0371 ± 0.069 |
| CTATACTA | 0.169 ± 0.015 |
| ACTTCAAA | -0.125 ± 0.065 |
| GGTAATTA | 0.24 ± 0.0065 |
| GATAGCTA | 0.0488 ± 0.04 |
| CCGATCGC | 0.0847 ± 0.035 |
| GAATTCCA | 0.0438 ± 0.014 |
| ATATATCC | 0.24 ± 0.015 |
| TAAGTTCA | -0.0564 ± 0.0074 |
| GCTAGAAC | -0.0972 ± 0.085 |
| CAAAACTA | 0.062 ± 0.059 |
| ACGCACAT | 0.235 ± 0.024 |
| AACAAGCT | 0.0609 ± 0.024 |
| GTCTTCAC | -0.127 ± 0.079 |
| AAGACACA | 0.0534 ± 0.033 |
| TTAGATAA | 0.113 ± 0.021 |
| GACGTATA | 0.0136 ± 0.0084 |
| ATATATAC | 0.289 ± 0.038 |
| AGGCCGCG | -0.113 ± 0.078 |

From the supplement of paper PMC12636033
